The source of these data is ChEMBL document CHEMBL3988442, “University of Dundee, Small-Polar-MMV Screening Library” (2021).

Set-up in all cases: scale not given: direction of the effect not stated beside the values
Experiment [1] concerns the target Protein translocase subunit SecA (Escherichia coli (strain K12)) (UniProt P10408). As to the kind of experiment: Assay to Identify E. coli SecA ATPase Inhibitors. It counts as functional. As to conditions: 30 µM.
Experiment [2] deals with T1, Ubiquitin-activating enzyme e1, putative (Leishmania donovani (strain BPK282A1)) (UniProt E9BSI1).
T1 sequence (whole entry): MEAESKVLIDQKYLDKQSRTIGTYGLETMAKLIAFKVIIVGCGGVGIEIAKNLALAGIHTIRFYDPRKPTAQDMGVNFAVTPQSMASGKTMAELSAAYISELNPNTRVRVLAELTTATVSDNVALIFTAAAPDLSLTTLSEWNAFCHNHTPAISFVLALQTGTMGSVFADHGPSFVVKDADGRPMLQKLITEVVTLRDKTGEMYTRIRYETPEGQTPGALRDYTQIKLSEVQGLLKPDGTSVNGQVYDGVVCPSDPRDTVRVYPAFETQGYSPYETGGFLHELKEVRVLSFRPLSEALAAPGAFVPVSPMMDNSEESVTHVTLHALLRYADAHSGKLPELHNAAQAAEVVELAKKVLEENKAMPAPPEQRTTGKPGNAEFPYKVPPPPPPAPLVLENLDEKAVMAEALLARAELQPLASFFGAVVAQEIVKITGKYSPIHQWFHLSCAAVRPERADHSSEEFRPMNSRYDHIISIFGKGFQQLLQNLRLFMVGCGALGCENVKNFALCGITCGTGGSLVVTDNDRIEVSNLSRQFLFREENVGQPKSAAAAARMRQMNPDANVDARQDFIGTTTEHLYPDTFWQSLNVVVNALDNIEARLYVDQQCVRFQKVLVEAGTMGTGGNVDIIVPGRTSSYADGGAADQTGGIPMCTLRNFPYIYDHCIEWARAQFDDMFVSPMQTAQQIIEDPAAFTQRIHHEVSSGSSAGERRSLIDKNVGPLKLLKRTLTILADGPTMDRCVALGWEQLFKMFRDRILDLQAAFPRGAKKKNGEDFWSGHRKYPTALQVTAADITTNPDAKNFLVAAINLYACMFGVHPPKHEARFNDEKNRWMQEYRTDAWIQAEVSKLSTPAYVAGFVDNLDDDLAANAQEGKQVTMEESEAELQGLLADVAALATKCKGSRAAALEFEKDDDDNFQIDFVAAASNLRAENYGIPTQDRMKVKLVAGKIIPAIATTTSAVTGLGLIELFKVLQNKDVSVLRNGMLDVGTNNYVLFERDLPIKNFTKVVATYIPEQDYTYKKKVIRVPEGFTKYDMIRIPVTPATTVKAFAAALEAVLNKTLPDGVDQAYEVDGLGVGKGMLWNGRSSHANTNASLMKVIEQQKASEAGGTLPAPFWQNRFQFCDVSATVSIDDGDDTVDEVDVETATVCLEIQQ
As to the kind of experiment: Leishmania donovani Ubiquitin Activating Enzyme (LdE1). It counts as functional. As to conditions: 30 µM.

The target of experiment [3] is AMP-activated protein kinase, AMPK (Homo sapiens) (UniProt P54646+O43741+P54619+Q9UGJ0+Q9Y478+Q13131+Q9UGI9). Description: AMP-dependent Kinase enzyme assay. An in vitro enzyme assay that detects ADP turnover that is directly proportional to AMPK activity. This uses naive AMPK that is activated during the assay with MK-8722. It counts as functional. The conditions noted are these: 30 µM.

The target of experiment [4] is Sialic acid-binding Ig-like lectin 9 (Homo sapiens) (UniProt Q9Y336). As to the kind of experiment: Hs-Siglec9 ALPHAscreen SOP 20170721. The conditions noted are these: 10 µM.
In a further experiment the test system is Trypanosoma cruzi. Description: Trypanosoma cruzi phosphomannomutase and mannose-1-phosphate guanylyltransferase assay. In kind it is functional. As to conditions: 10 µM.
Experiment [5] has as its target T2, Arginase-2, mitochondrial (Homo sapiens) (UniProt P78540).
T2 sequence (whole entry): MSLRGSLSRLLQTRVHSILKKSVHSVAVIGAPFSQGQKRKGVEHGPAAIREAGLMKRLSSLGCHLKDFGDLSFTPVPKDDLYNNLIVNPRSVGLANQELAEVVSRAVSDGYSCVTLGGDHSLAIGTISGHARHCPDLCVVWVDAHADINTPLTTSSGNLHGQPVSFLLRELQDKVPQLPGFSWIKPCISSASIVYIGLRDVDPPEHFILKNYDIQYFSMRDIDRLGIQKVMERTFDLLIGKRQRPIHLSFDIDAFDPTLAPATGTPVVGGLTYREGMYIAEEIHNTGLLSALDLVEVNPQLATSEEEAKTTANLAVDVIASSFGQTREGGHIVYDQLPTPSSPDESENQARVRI
As to the kind of experiment: in vitro enzyme assay to detect the production of urea directly proportional to the activity of Arginase II. Further: in the data most compounds retested in dose-response had high values. The conditions noted are these: 33.3 µM. It counts as functional.

For experiment [6], the target named is T3, Proteasome subunit beta (Trypanosoma cruzi) (UniProt O96673).
T3 sequence (whole entry): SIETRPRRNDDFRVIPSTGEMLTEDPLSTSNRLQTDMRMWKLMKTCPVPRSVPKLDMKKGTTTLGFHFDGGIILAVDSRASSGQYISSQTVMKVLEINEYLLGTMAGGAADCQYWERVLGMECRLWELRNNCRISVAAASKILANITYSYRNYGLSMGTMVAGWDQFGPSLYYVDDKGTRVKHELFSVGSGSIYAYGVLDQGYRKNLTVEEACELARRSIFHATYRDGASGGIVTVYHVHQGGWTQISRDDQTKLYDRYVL
As to the kind of experiment: Trypanosoma cruzi proteasome chymotrypsin-like activity (TcProtChymo) assay. Further: in the data most compounds retested in dose-response had high values. In kind it is functional. As to conditions: 9.37 µM.

For a further experiment, the species on record is Homo sapiens. As to the kind of experiment: To identify inhibition of the IFN signalling (Jak-Stat) pathway via expression of an eGFP reporter gene under the control of an IFN-stimulated response element (ISRE) containing MxA promoter. It counts as functional. The conditions noted are these: 30 µM.
Experiment [7] has as its target T4, Tyrosyl-tRNA synthetase, putative (Trypanosoma cruzi (strain CL Brener)) (UniProt Q4DSP6).
T4 sequence (whole entry): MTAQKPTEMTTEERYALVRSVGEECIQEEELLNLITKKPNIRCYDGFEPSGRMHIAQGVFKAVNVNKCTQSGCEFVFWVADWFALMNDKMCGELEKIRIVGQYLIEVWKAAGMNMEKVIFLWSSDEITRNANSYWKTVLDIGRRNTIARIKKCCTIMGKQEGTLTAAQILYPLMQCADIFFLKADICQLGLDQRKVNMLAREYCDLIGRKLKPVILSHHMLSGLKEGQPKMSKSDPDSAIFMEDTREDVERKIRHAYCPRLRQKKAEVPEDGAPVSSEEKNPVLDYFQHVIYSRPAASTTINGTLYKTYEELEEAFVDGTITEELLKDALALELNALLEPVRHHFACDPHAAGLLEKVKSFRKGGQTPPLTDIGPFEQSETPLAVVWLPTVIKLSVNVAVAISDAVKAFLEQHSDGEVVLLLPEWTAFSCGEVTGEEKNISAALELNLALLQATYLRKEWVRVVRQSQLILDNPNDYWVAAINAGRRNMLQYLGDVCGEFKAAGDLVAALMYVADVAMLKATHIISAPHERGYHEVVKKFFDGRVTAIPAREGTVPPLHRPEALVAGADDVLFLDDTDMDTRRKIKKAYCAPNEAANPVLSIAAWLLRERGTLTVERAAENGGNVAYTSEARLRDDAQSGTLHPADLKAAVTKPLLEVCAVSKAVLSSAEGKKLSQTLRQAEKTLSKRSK
As to the kind of experiment: Trypanosoma cruzi tyrosyl tRNA synthetase (TcYRS) _High Tyrosine SOP. Further: in the data most compounds retested in dose-response had high values. In kind it is functional. As to conditions: 30 µM.

Experiment [8] deals with T4, Tyrosyl-tRNA synthetase, putative (Trypanosoma cruzi (strain CL Brener)). Description: Trypanosoma cruzi tyrosyl tRNA synthetase (TcYRS) SOP. In kind it is functional. As to conditions: 30 µM.
Experiment [9] deals with Chromo domain-containing protein 1 (Saccharomyces cerevisiae (strain ATCC 204508 / S288c) (Baker's yeast)) (UniProt P32657). Description: ScCHD-1 Enzyme Inhibition Assay. Further: in the data most compounds retested in dose-response had high values. The conditions noted are these: 30 µM. It counts as functional.

For some of these results: Entries with a potency or affinity are not part of this list.

Chain of Protein translocase subunit SecA (Escherichia coli (strain K12)) (P10408 whole entry): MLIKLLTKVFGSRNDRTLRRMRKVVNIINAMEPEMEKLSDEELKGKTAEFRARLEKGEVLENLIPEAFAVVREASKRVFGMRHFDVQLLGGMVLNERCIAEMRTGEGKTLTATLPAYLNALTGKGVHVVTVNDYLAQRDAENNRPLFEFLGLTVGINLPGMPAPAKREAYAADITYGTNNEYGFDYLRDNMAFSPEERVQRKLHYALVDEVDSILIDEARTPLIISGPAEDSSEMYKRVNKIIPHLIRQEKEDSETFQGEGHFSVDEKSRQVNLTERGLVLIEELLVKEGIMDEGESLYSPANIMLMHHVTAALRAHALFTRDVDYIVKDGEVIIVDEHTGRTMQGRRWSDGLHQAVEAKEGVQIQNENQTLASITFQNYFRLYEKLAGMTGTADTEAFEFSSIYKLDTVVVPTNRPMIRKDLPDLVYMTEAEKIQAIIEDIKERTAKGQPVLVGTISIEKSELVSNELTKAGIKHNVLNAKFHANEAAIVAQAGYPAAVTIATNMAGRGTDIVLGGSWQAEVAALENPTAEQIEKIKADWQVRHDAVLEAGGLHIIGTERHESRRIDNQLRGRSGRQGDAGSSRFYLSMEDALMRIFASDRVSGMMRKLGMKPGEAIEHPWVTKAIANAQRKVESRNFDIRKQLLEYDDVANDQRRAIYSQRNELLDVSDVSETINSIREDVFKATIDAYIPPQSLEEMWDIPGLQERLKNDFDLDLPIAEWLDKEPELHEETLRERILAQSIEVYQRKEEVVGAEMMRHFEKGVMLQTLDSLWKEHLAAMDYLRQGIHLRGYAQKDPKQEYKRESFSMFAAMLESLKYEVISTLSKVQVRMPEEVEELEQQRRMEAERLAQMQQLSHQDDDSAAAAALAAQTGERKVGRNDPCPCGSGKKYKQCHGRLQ
Chain of Sialic acid-binding Ig-like lectin 9 (Homo sapiens) (Q9Y336 whole entry): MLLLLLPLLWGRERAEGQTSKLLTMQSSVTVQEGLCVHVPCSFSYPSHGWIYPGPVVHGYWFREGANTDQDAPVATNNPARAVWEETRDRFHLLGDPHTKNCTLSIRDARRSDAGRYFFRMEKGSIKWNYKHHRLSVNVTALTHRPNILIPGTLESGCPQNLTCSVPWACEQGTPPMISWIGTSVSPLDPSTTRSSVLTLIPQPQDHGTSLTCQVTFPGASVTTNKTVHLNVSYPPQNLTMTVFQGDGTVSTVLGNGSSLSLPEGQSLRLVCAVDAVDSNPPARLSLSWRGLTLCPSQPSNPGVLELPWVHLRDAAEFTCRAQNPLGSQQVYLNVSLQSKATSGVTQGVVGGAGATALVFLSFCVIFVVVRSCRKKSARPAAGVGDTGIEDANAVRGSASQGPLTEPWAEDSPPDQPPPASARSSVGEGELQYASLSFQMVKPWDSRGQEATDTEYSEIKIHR
Chain of Chromo domain-containing protein 1 (Saccharomyces cerevisiae (strain ATCC 204508 / S288c) (Baker's yeast)) (P32657 whole entry, the tested form may be a part): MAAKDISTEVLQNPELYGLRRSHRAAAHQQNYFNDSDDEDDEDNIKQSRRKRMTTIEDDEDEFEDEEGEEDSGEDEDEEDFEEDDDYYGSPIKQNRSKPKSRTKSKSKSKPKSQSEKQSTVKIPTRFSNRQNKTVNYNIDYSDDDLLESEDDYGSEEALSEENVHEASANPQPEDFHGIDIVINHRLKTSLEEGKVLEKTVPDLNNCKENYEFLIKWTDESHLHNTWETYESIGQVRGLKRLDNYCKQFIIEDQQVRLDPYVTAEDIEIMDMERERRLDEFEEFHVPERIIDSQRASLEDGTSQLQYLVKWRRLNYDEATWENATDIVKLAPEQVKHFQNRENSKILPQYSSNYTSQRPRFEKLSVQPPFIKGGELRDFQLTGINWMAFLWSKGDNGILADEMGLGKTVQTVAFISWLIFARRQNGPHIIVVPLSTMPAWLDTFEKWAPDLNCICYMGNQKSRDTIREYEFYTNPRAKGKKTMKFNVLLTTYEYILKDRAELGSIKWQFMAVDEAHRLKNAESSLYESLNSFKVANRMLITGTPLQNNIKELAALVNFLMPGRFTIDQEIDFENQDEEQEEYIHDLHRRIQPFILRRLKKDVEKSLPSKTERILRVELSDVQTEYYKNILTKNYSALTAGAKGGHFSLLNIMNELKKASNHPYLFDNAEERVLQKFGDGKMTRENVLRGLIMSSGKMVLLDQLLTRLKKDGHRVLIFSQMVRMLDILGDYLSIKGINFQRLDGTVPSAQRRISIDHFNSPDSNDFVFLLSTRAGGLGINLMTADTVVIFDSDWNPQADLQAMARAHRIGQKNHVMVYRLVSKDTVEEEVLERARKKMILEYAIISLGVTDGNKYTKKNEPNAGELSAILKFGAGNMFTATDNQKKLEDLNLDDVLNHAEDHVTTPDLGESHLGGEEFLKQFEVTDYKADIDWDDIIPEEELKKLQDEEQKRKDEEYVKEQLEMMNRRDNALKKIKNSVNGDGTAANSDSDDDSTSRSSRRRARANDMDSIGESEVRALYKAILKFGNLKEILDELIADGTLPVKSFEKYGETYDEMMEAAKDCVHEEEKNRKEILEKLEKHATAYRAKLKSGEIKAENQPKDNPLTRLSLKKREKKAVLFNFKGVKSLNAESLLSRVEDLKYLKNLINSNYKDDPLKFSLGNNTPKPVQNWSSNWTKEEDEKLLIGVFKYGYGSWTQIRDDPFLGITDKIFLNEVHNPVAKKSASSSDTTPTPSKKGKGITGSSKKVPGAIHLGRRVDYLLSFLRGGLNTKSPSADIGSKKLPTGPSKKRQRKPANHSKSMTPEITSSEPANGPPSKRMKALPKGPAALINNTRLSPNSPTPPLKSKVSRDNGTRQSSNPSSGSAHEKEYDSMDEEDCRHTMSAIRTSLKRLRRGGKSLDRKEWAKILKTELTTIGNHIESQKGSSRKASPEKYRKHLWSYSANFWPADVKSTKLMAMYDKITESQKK

`CC(=O)N1CCC2(CC1)CC[C@@]1(C(=O)N(C)C)CN(S(C)(=O)=O)C[C@@H]21`: the Percent Effect in [1] is 0.456%; in experiment [2], 18.9%; in [3] it was -1.01%; in experiment [4], 10.2%; with Trypanosoma cruzi it was 2.83%; in [5], 12.7%. Besides, the Percent Effect is 4.38% in experiment [6]; 28.4% in the experiment filed under Homo sapiens; 3.23% in [7]; 18.5% in [8]; -8.55% in experiment [9].
Take `CN(CCNC(=O)Nc1ccncc1)C1CCCCC1`: the Percent Effect in [1] is -4.37%; in [2] it was 21.6%; in [3] it was -4.55%; in experiment [4] it was 6.96%; with Trypanosoma cruzi, 8.21%; in experiment [5], -0.401%. The Percent Effect in [6] is 16.6%; in the experiment listed under Homo sapiens, 8.26%; in experiment [7] it was 5.42%; in [8], 23.5%; in experiment [9], -11%.
On to `Cn1ncc2c(=O)[nH]c(CN(Cc3ccco3)C3CCCC3)nc21`, for which the Percent Effect in experiment [1] was -5.65%; in experiment [2], 23.4%; in experiment [3], -6.78%; in [4], 6.27%; with Trypanosoma cruzi, 2.81%; in experiment [5], -1.42%. For the same compound, the Percent Effect was 14.7% in experiment [6]; 6.82% in the experiment filed under Homo sapiens; 2.91% in [7]; 24.4% in experiment [8]; -9.65% in experiment [9].
`COc1ccc(NC(=O)NC(C)(C)c2noc(C)n2)cc1`: the Percent Effect was -5.98% in [1]; 2.74% in experiment [2]; 9.96% in experiment [3]; -2.01% in experiment [4]; 0.979% in the experiment with Trypanosoma cruzi; 5% in experiment [5]. Also, the Percent Effect is 13.5% in experiment [6]; 7.14% in the experiment listed under Homo sapiens; 4.3% in experiment [7]; 12.5% in [8]; -1.95% in experiment [9].
Take `COc1ccccc1OCc1cc(C(=O)N2CC=CC2C(C)C)n[nH]1` (stereo unspecified): the Percent Effect was 0.254% in [1]; 1.39% in experiment [2]; -2.81% in experiment [3]; 9.42% in experiment [4]; 2.82% in the experiment on Trypanosoma cruzi; 8.83% in experiment [5]. The Percent Effect in experiment [6] is 11.9%; in the experiment filed under Homo sapiens, -13.9%; in experiment [7], 5.26%; in experiment [8], 7.69%; in experiment [9] it was -2.27%.
As to `COc1cccc(CN(C)C(=O)CCC(=O)c2ccc(Cl)cc2)c1OC`, the Percent Effect in experiment [1] was -3.29%; in experiment [2] it was -5.48%; in [3], -3.03%; in experiment [4] it was 3.31%; in the experiment on Trypanosoma cruzi, -0.992%; in experiment [5] it was -7.58%. Further, the Percent Effect was 6.59% in experiment [6]; 17% in the experiment listed under Homo sapiens; 1.04% in experiment [7]; 8.64% in experiment [8]; -4.85% in experiment [9].
`CCc1nc(CN2CCCN(C(=O)C(C)COC)CC2)cs1` (stereo unspecified): the Percent Effect in experiment [1] is -1.87%; in experiment [2], 26%; in experiment [3], -9.16%; in experiment [4], 1.76%; in the experiment on Trypanosoma cruzi, 3%; in [5], 3.92%. In addition, the Percent Effect was 17.2% in experiment [6]; 10.8% in the experiment filed under Homo sapiens; 9.71% in experiment [7]; 21.9% in experiment [8]; -10.9% in experiment [9].
On to `Clc1ccccc1C1(c2ccnc(CC3CC3)n2)CCNCC1`, for which the Percent Effect in experiment [1] is -2.96%; in [2], -7.79%; in [3], -1.73%; in [4], 13.8%; in the experiment on Trypanosoma cruzi it was 6.59%; in experiment [5], -80%. Further, the Percent Effect in experiment [6] was 13.1%; in the experiment listed under Homo sapiens it was -7.99%; in experiment [7], 8.6%; in experiment [8], 16.1%; in experiment [9] it was -0.745%.
For `Cn1cnnc1C1CCCN(C(=O)c2n[nH]c3ccccc23)C1` (stereo unspecified), the Percent Effect in experiment [1] was -3.18%; in experiment [2], 18.2%; in [3], -8.06%; in experiment [4] it was -14.8%; with Trypanosoma cruzi, 5.19%; in experiment [5] it was -3.16%. Moreover, the Percent Effect in experiment [6] is 13.8%; in the experiment listed under Homo sapiens, -1.86%; in experiment [7] it was 8.57%; in experiment [8], 32.9%; in experiment [9] it was -21.5%.
Take `COc1ccc(OC)c(NC(=O)N2CCCC2c2ccco2)c1` (stereo unspecified): the Percent Effect in experiment [1] was -1.78%; in experiment [2], 5.2%; in experiment [3], 7.39%; in experiment [4] it was -2.94%; in the experiment with Trypanosoma cruzi, -0.888%; in experiment [5], 1.94%. The Percent Effect in [6] is 7.83%; in the experiment filed under Homo sapiens, 13.8%; in [7] it was -1.06%; in [8], 3.85%; in experiment [9], -8.44%.
As for `CS(=O)(=O)NCC1CCCCN1C(=O)Nc1cccnc1N1CCCC1` (stereo unspecified), the Percent Effect in experiment [1] is -15.1%; in experiment [2], 13.2%; in experiment [3], -38%; in experiment [4] it was 3.6%; with Trypanosoma cruzi, 7.89%; in experiment [5], 0%. Also, the Percent Effect in [6] was 8.92%; in the experiment filed under Homo sapiens it was 2.36%; in experiment [7] it was 5.32%; in experiment [8], 13%; in experiment [9] it was -19.9%.
